High-throughput results deposited in PubChem BioAssay by Broad Institute.
MITF TRPM1 HTS = activators of MITF-driven TRPM1 promoter reporter, primary screen, cell-based, SK-MEL-5, luciferase, single point; SK-MEL-5 TRPM1-promoter luciferase, 24 h; % of positive control, neutral wells = 0; activation, % at 12.5 µM; 300,000 tested, 0.75% active; AID 588334, 2011;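 active means mean activation of at least 80% with every replicate also reaching 80%; inconclusive means mean reaches 80% but some replicate falls short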;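 further: 0% = neutral control wells and 100% = parthenolide positive control wells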
Wnt act = Wnt/beta-catenin pathway activators, primary screen, cell-based, plate reader, single point; 300,000 tested, 1.2% active; Wnt/beta-catenin reporter cell assay, activator; activation, % at 9.35 µM; in the data active means activation above about 30%, passing the limit was not always enough; inconclusive means no clear call, values can overlap the other calls;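 further: 0% = neutral control wells and 100% = positive control wells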
Env fusion inh = inhibitors of HIV-1 Env-driven cell-cell fusion, primary screen, HeLa-JRFL effector, CEM21 target cells, luciferase | inhibition, % at 12.3 µM | 360,000 tested, 1.1% active;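 active means mean replicate inhibition score of at least 50 and every replicate individually at or above 50; inconclusive means only one of the two criteria met; inactive means mean below 50 and not all replicates reaching 50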;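 further: 0% = plate neutral controls and 100% = maraviroc near 300 nM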
miR122 inh = miR-122 Renilla sensor signal increase in Huh7, primary screen, miR-122 inhibitor project, cell-based, single point, plate reader. Huh7 miR-122 Renilla luciferase sensor, 48 h; neutral wells = 0, positive control = 100. activation (reporter increase), % at 12.5 µM. 340,000 tested, 0.3% active. AID 602342, 2012;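 active means mean replicate activation score at least 90 and every replicate individually at or above 90; inconclusive means only one of the two criteria met; inactive means neither criterion met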;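 further: higher luciferase means less miR-122 activity so hits act as miR-122 inhibitors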
esBAF inh = Bmi1 luciferase reporter increase in mESCs, primary screen, esBAF inhibitor project, mouse ES cells, Bmi1 luciferase knock-in, single point; 24 h; 100% = twice the neutral-well signal; reporter increase, % at 12.5 µM; 350,000 tested, 2% active; AID 602393, 2012; in the data active means activation above about 40%; inconclusive means no clear call, values can overlap the other calls;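 further: 0% = median of the plate's neutral control wells and 100% = double that signal; a rise in the Bmi1 reporter signal indicates esBAF inhibition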
An asterisk follows results filed as active; [ ] = another dose, or the depositor's remark. The list is not random: actives were taken first. Their share in the collection is about 3.4%.

How did N#Cc1nc(-c2cccc3ccccc23)oc1N1CCCCC1 do in these assays?
MITF TRPM1 HTS: 78; miR122 inh: -4; esBAF inh: 6

What do the screens show for `C[C@H](CO)N1C[C@H](C)[C@@H](CN(C)S(=O)(=O)c2cn(C)cn2)OCCCC[C@H](C)Oc2ccc(NC(=O)Nc3ccc4c(c3)OCO4)cc2C1=O`?
Env fusion inh: -4[16.7 µM]; miR122 inh: 7[16.7 µM]; esBAF inh: 44*

Results for Cc1ccc(OCC(=O)Nc2ccc3c(c2)ncn3C)cc1 ?
MITF TRPM1 HTS: 5; Wnt act: -2; miR122 inh: 0; esBAF inh: -7

How did O=C(CCCOc1ccc(Cl)cc1Cl)Nc1cc(S(=O)(=O)N2CCOCC2)ccc1N1CCOCC1 do in these assays?
MITF TRPM1 HTS: 7; Wnt act: -4; Env fusion inh: 79*; esBAF inh: 1

What do the screens show for `CC(=O)NC[C@@H]1[C@@H](c2ccc(-c3cccc(F)c3)cc2)[C@@H](CO)N1C(C)=O`?
miR122 inh: -6[16.7 µM]; esBAF inh: 2

Results for O=C(NNC(=S)NC(=O)c1ccccc1)c1ccc(O)cc1 ?
MITF TRPM1 HTS: -4; Wnt act: 0; Env fusion inh: 4; miR122 inh: -8; esBAF inh: 2

How did Cc1cc(N/N=C/c2ccc(O)cc2O)nc(-n2nc(C)cc2C)n1 do in these assays?
MITF TRPM1 HTS: -58; Env fusion inh: 56*; miR122 inh: -28; esBAF inh: 3

What do the screens show for `CCN1C(=O)c2cccc3c(S(=O)(=O)Nc4ncccc4C)ccc1c23`?
MITF TRPM1 HTS: -8; Wnt act: 12; Env fusion inh: -75; miR122 inh: 96*; esBAF inh: -4

Results for COc1ccccc1-c1noc(-c2ccccc2)n1 ?
MITF TRPM1 HTS: 33; miR122 inh: 24

Results for O=C([C@H]1O[C@@H](n2ccc(=O)[nH]c2=O)[C@H](O)[C@@H]1O)N1CCN(Cc2ccccn2)CC1 ?
Wnt act: -2; Env fusion inh: 57*

Results for CCOC(=O)C1CCCN(C(=O)c2cc3cc4ccc(OC)cc4nc3o2)C1 (configuration not stated) ?
MITF TRPM1 HTS: 8; miR122 inh: -4; esBAF inh: -7

What do the screens show for `C[C@@H]1CN([C@@H](C)CO)C(=O)c2cc(NC(=O)CCN3CCOCC3)ccc2O[C@H]1CN(C)Cc1ccc(Cl)c(Cl)c1`?
Env fusion inh: -21[16.7 µM]; miR122 inh: 3[16.7 µM]; esBAF inh: -1

How did Fc1cccc(Cl)c1CN1CCN(c2nc3ccccc3s2)CC1 do in these assays?
MITF TRPM1 HTS: 77; Wnt act: 27; Env fusion inh: -55; miR122 inh: -2; esBAF inh: 70*

How did Cn1c(SCc2cccc(F)c2)nnc1-c1cnccn1 do in these assays?
Wnt act: 10; Env fusion inh: 1; miR122 inh: 2; esBAF inh: 9

Results for c1ccc(CSc2ccc(-c3cccnc3)nn2)cc1 ?
MITF TRPM1 HTS: 89*; Wnt act: -1; Env fusion inh: -19; miR122 inh: -11; esBAF inh: 59*

How did O=C(Nc1nnc(-c2ccccc2)s1)c1ccc(F)cc1 do in these assays?
MITF TRPM1 HTS: 84*; Wnt act: 12; Env fusion inh: -16; miR122 inh: -3; esBAF inh: 47*

Results for CCNC(=O)O/N=C(\C)c1sc(-c2ccc(Cl)cc2)nc1C ?
Wnt act: 8; miR122 inh: 4; esBAF inh: 43*

What do the screens show for `COc1ccccc1-c1ccc([C@H]2[C@@H](C#N)N(C(=O)C3CC3)[C@H]2CO)cc1`?
Env fusion inh: 18[16.7 µM]; esBAF inh: 9

What do the screens show for `Cc1ccccc1S(=O)(=O)N1CC[C@@H]2[C@H]1c1cc(-c3cccc(F)c3)ccc1N(C)[C@H]2CO`?
miR122 inh: 6[16.7 µM]; esBAF inh: 8

How did COc1ccc2nc(Nc3ccccc3)sc2c1 do in these assays?
MITF TRPM1 HTS: 95*; Wnt act: 14; Env fusion inh: -111; miR122 inh: 16; esBAF inh: 37

What do the screens show for `Cc1ccc(/C=C/C(=O)Nc2ccc([N+](=O)[O-])cc2)o1`?
MITF TRPM1 HTS: 56; Wnt act: 10; esBAF inh: 64*

Results for COc1cc(/C=C/c2nc(-c3ccccc3O)n[nH]2)cc(OC)c1OC ?
MITF TRPM1 HTS: 19; Env fusion inh: 29

Results for O=C(Nc1ccc2ncccc2c1)c1ccccc1 ?
MITF TRPM1 HTS: -10; Wnt act: -1; Env fusion inh: -5; miR122 inh: -4; esBAF inh: -5

How did O=C(Cc1ccc(F)cc1)Nc1cccc(S(=O)(=O)N2CCCC2)c1 do in these assays?
MITF TRPM1 HTS: -9; Wnt act: -2; Env fusion inh: 63*

How did CN(C(=O)c1cc2c(s1)-c1ccccc1S(=O)(=O)C2)c1ccccc1 do in these assays?
MITF TRPM1 HTS: 8; Wnt act: 7; Env fusion inh: 7; miR122 inh: 6; esBAF inh: 110*

What do the screens show for `COC(=O)[C@]12C[C@H](CC(=O)NCCc3ccccc3OC)C(=O)N(CCC3=CCCCC3)C1=C[C@H](C(C)(C)C)O[C@@H]2C`?
Wnt act: -16; Env fusion inh: 61*

Results for C[C@H](CO)N1C[C@H](C)[C@@H](CN(C)C(=O)NC2CCCCC2)Oc2c(NC(=O)c3nc4ccccc4s3)cccc2C1=O ?
miR122 inh: -1[16.7 µM]; esBAF inh: 0

How did CC(C)CC#Cc1ccc2c(c1)O[C@@H](CN(C)C(=O)C1CC1)[C@H](C)CN([C@@H](C)CO)S2(=O)=O do in these assays?
Env fusion inh: 25[16.7 µM]; miR122 inh: 5[16.7 µM]

What do the screens show for `CC(C)C(=O)NC(=S)Nc1ccc(S(=O)(=O)Nc2ccccc2)cc1`?
MITF TRPM1 HTS: -2; Wnt act: -2; Env fusion inh: -21; miR122 inh: 137*

How did Cc1ccc(Nc2n[nH]c(=S)s2)cc1C do in these assays?
Wnt act: 12; Env fusion inh: -34; miR122 inh: 12; esBAF inh: 51*

What do the screens show for `Cc1ccccc1-c1cnc2c(c1)C(=O)N([C@H](C)CO)C[C@H](C)[C@@H](CN(C)C(=O)CC1CC1)O2`?
Env fusion inh: 9[16.7 µM]; miR122 inh: 43[16.7 µM]; esBAF inh: -13

What do the screens show for `C[C@@H]1CCCCO[C@@H](CN(C)C(=O)Nc2ccc(C(F)(F)F)cc2)[C@H](C)CN([C@@H](C)CO)C(=O)c2cc(NC(=O)NC3CCCCC3)ccc2O1`?
Env fusion inh: 6[16.7 µM]; miR122 inh: 2[16.7 µM]; esBAF inh: -1
